Source: PubChem BioAssay AID1159580 (chemical genetic matrix, 2015)
Where “and” joins values, the source holds several entries; their conditions need not be identical. Identical values can stand only once. The whole screen tested about 5,500 compounds, of which about 2,000 (36%) were called active. Another 18% or so got no clear call; they are omitted. Rule as the data show it: active = normalized growth mostly below about 0.91 (no sharp cut-off); inconclusive = no clear call, values can overlap the other calls; inactive = mostly above about 0.92. Some of the results follow.

Assay: chemical genetic growth profiling, strain panel (AID 1159580);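 also: tested at 20 µM; growth read once vehicle control cultures reached saturation at 30 °C; 1 = growth at the plate median or of vehicle wells; lower values mean less growth of the strain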
Settings: growth OD

Measured: normalized growth

N=c1nc(N2CCCCC2)cc(N)n1O
inactive: S. cerevisiae deletion strains, locus YJR075W, strain HOC1, hits give low values 1 | S. cerevisiae deletion strains, locus YKL009W, strain mrt4, hits give low values 0.948 | S. cerevisiae deletion strains, locus YKL068W, hits give low values 0.993 | S. cerevisiae deletion strains, locus YKL085W, strain MDH1 (second series), hits give low values 0.995 | S. cerevisiae deletion strains, locus YKL085W, strain MDH1, hits give low values 0.995 | S. cerevisiae deletion strains, locus YKL160W, strain elf1, hits give low values 0.969 | S. cerevisiae deletion strains, locus YKL190W, strain CNB1, hits give low values 0.996 | S. cerevisiae deletion strains, locus YKR001C, strain vps1, hits give low values 0.995 | S. cerevisiae deletion strains, locus YKR026C, strain gcn3, hits give low values 0.997 | S. cerevisiae deletion strains, locus YKR091W, strain srl3, hits give low values 0.977 | S. cerevisiae deletion strains, locus YLL001W, strain dnm1, hits give low values 0.932 | S. cerevisiae deletion strains, locus YLL026W, hits give low values 0.985 | S. cerevisiae deletion strains, locus YLL041C, strain sdh2, hits give low values 0.99 | S. cerevisiae deletion strains, locus YLR027C, strain aat2, hits give low values 1.01 | S. cerevisiae deletion strains, locus YLR039C, strain RIC1, hits give low values 0.976 | S. cerevisiae deletion strains, locus YLR058C, strain SHM2, hits give low values 0.97 | S. cerevisiae deletion strains, locus YLR102C, strain apc9, hits give low values 0.981 | S. cerevisiae deletion strains, locus YLR113W, strain HOG1, hits give low values 0.984 | S. cerevisiae deletion strains, locus YLR221C, strain rsa3, hits give low values 0.948 | S. cerevisiae deletion strains, locus YLR258W, strain gsy2, hits give low values 0.998 | S. cerevisiae deletion strains, locus YLR262C, strain YPT6 (second series), hits give low values 0.989 | S. cerevisiae deletion strains, locus YLR262C, strain YPT6, hits give low values 0.903 | S. cerevisiae deletion strains, locus YLR268W, strain sec22, hits give low values 1.08 | S. cerevisiae deletion strains, locus YLR320W, strain mms22, hits give low values 0.96 | S. cerevisiae deletion strains, locus YLR330W, strain CHS5, hits give low values 0.979 | S. cerevisiae deletion strains, locus YLR342W, strain FKS1 (second series), hits give low values 0.98 | S. cerevisiae deletion strains, locus YLR342W, strain FKS1, hits give low values 0.985 | S. cerevisiae deletion strains, locus YLR357W, strain rsc2, hits give low values 0.996 | S. cerevisiae deletion strains, locus YLR370C, strain arc18, hits give low values 0.982 | S. cerevisiae deletion strains, locus YLR371W, strain rom2, hits give low values 0.95 | S. cerevisiae deletion strains, locus YLR384C, strain iki3, hits give low values 0.987 | S. cerevisiae deletion strains, locus YLR418C, strain cdc73, hits give low values 0.994 | S. cerevisiae deletion strains, locus YML016C, strain PPZ1, hits give low values 0.973 | S. cerevisiae deletion strains, locus YML032C, strain rad52, hits give low values 0.998 | S. cerevisiae deletion strains, locus YML120C, strain ndi1, hits give low values 0.959 | S. cerevisiae deletion strains, locus YML124C, strain tub3, hits give low values 0.98 | S. cerevisiae deletion strains, locus YMR058W, strain fet3, hits give low values 0.986 | S. cerevisiae deletion strains, locus YMR078C, strain ctf18, hits give low values 0.979 | S. cerevisiae deletion strains, locus YMR125W, strain sto1, hits give low values 0.978 | S. cerevisiae deletion strains, locus YMR129W, hits give low values 0.99 | S. cerevisiae deletion strains, locus YMR205C, strain PFK2, hits give low values 0.947 | S. cerevisiae deletion strains, locus YMR223W, strain ubp8, hits give low values 0.945 | S. cerevisiae deletion strains, locus YMR231W, strain pep5, hits give low values 0.991 | S. cerevisiae deletion strains, locus YMR263W, strain SAP30, hits give low values 0.993 | S. cerevisiae deletion strains, locus YMR307W, strain GAS1, hits give low values 0.935 | S. cerevisiae deletion strains, locus YNL067W, strain RPL9B, hits give low values 0.999 | S. cerevisiae deletion strains, locus YNL071W, strain lat1, hits give low values 0.991 | S. cerevisiae deletion strains, locus YNL128W, strain TEP1, hits give low values 0.953 | S. cerevisiae deletion strains, locus YNL153C, strain GIM3, hits give low values 1.01 | S. cerevisiae deletion strains, locus YNL175C, strain NOP13, hits give low values 0.994 | S. cerevisiae deletion strains, locus YNL183C, strain NPR1, hits give low values 0.945 | S. cerevisiae deletion strains, locus YNL197C, strain WHI3, hits give low values 0.993 | S. cerevisiae deletion strains, locus YNL209W, strain ssb2, hits give low values 0.984 | S. cerevisiae deletion strains, locus YNL224C, strain SQS1, hits give low values 1.01 | S. cerevisiae deletion strains, locus YNL233W, strain BNI4, hits give low values 0.998 | S. cerevisiae deletion strains, locus YNL248C, strain rpa49, hits give low values 1 | S. cerevisiae deletion strains, locus YNL250W, strain rad50, hits give low values 0.98 | S. cerevisiae deletion strains, locus YNL271C, strain bni1, hits give low values 0.987 | S. cerevisiae deletion strains, locus YNL298W, strain CLA4, hits give low values 0.996 | S. cerevisiae deletion strains, locus YNL307C, strain MCK1, hits give low values 0.999 | S. cerevisiae deletion strains, locus YNL322C, strain KRE1 (second series), hits give low values 0.98 | S. cerevisiae deletion strains, locus YNL322C, strain KRE1, hits give low values 0.989 and 0.993 | S. cerevisiae deletion strains, locus YNR049C, strain mso1, hits give low values 0.972 | S. cerevisiae deletion strains, locus YNR052C, strain pop2, hits give low values 0.98 | S. cerevisiae deletion strains, locus YOL006C, strain TOP1, hits give low values 1.02 | S. cerevisiae deletion strains, locus YOL012C, strain htz1 0.984 | S. cerevisiae deletion strains, locus YOL147C, strain pex11, hits give low values 0.987 | S. cerevisiae deletion strains, locus YOR001W, strain rrp6, hits give low values 1.02 | S. cerevisiae deletion strains, locus YOR061W, strain CKA2, hits give low values 0.964 | S. cerevisiae deletion strains, locus YOR069W, strain VPS5, hits give low values 0.987 | S. cerevisiae deletion strains, locus YOR070C, strain gyp1, hits give low values 0.996 | S. cerevisiae deletion strains, locus YOR080W, strain dia2, hits give low values 0.984 | S. cerevisiae deletion strains, locus YOR083W, strain WHI5 (second series), hits give low values 1.01 | S. cerevisiae deletion strains, locus YOR083W, strain WHI5, hits give low values 0.974 | S. cerevisiae deletion strains, locus YOR106W, strain vam3, hits give low values 0.944 | S. cerevisiae deletion strains, locus YOR136W, strain idh2, hits give low values 0.988 | S. cerevisiae deletion strains, locus YOR144C, strain elg1, hits give low values 0.988 | S. cerevisiae deletion strains, locus YOR184W, strain ser1, hits give low values 1 | S. cerevisiae deletion strains, locus YOR231W, strain MKK1, hits give low values 1.02 | S. cerevisiae deletion strains, locus YOR265W, strain rbl2, hits give low values 0.989 | S. cerevisiae deletion strains, locus YOR270C, strain vph1, hits give low values 0.979 | S. cerevisiae deletion strains, locus YOR290C, strain snf2, hits give low values 0.896 | S. cerevisiae deletion strains, locus YOR316C, strain cot1, hits give low values 0.993 | S. cerevisiae deletion strains, locus YPL051W, strain arl3, hits give low values 1 | S. cerevisiae deletion strains, locus YPL055C, strain LGE1, hits give low values 0.988 and 0.98 | S. cerevisiae deletion strains, locus YPL078C, strain atp4, hits give low values 0.968 | S. cerevisiae deletion strains, locus YPL106C, strain sse1, hits give low values 0.948 | S. cerevisiae deletion strains, locus YPL240C, strain hsp82, hits give low values 0.981 | S. cerevisiae deletion strains, locus YPL241C, strain CIN2, hits give low values 0.976 | S. cerevisiae deletion strains, locus YPL256C, strain CLN2, hits give low values 0.993 | S. cerevisiae deletion strains, locus YPR119W, strain clb2, hits give low values 0.982 | S. cerevisiae deletion strains, locus YPR141C, strain kar3, hits give low values 0.974 | S. cerevisiae deletion strains, locus YPR163C, strain tif3, hits give low values 0.993 | S. cerevisiae deletion strains, locus YPR167C, strain met16, hits give low values 0.995 | S. cerevisiae deletion strains, strain wtn01, hits give low values 1.04 | S. cerevisiae strains, strain wild type, hits give low values 0.992
